Consider twelve compounds from PubChem BioAssay.

A short description of assay [1]: HepG2 liver cancer cell viability effects, profiling panel, resazurin fluorescence, 24 h, PK04 Diversity Set (AID 1172). Note: test concentration not given here. Particulars: higher = more signal.
A short description of assay [2]: basal S. cerevisiae growth modulation, no modifier, primary screen, OD600, strain BY4716, 24 h, basal condition (AID 1173). Particulars: OD600, 24 h, higher = more signal, called active from +8 up or from −8 down.
The nature of assay [3]: MM1S myeloma cell viability, profiling panel, resazurin fluorescence, basal, 24 h, PK04 Diversity Set (AID 1174).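 Note: MM1S multiple myeloma cell line; test concentration not given here.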 Particulars: higher = more signal, called active from +8 up or from −8 down. (In general: Resazurin is reduced to fluorescent resorufin, in cell work by metabolically active cells.)
The target of assay [4] is Dihydroorotate dehydrogenase (quinone), mitochondrial (Plasmodium falciparum (isolate 3D7)) (UniProt Q08210). Put plainly: PfDHODH enzyme inhibitors, primary screen, biochemical, C-terminal His tag, absorbance 600 nm (AID 1175).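 Note: recombinant parasite enzyme with a five histidine tag at its C terminus; test concentration not given here.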 Particulars: DCIP absorbance 600 nm, higher = more signal, called active from +8 up or from −8 down.
Sequence of Dihydroorotate dehydrogenase (quinone), mitochondrial (Plasmodium falciparum (isolate 3D7)) (Q08210 whole entry, looked up): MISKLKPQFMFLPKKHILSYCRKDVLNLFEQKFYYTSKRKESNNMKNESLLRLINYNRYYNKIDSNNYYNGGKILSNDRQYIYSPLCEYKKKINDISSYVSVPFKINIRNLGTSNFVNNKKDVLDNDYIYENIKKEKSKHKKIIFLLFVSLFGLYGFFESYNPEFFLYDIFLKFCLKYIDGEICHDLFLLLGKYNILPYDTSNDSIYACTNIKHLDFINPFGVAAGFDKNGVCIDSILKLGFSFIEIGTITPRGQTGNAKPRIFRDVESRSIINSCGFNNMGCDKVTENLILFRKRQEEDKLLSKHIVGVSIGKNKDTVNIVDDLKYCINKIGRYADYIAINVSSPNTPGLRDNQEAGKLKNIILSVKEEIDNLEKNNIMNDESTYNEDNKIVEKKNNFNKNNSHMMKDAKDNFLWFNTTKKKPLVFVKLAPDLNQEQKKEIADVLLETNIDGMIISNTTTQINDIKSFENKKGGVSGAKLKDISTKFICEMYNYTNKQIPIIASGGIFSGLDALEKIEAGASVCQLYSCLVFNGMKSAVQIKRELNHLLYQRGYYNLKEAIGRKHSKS
A short description of assay [5]: P. aeruginosa biofilm formation inhibitors, primary screen, strain PAO1, LB-PBS medium, absorbance 600 nm (AID 1176). Note: test concentration not given here. The conditions noted are these: P. aeruginosa PAO1 growth/biofilm, A600, 12 h; higher = more signal.
Assay [6] can be described thus: S. cerevisiae RM11-1a growth modifiers, primary screen, strain RM11-1a, OD600, basal, 24 h (AID 1177).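 Note: cultures grown under basal conditions with no added stressor; test concentration not given here.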 The conditions noted are these: OD600, 24 h, higher = more signal, called active from +8 up or from −8 down.
A short description of assay [7]: E. coli acrAB mutant growth effects, primary screen, E. coli filamentation inducers, strain DRC39, OD650, 24 h (AID 1178).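 Note: growth measured as culture turbidity by optical density at 650 nm; test concentration not given here.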 Particulars: higher = more signal, called active from +8 up or from −8 down.
The nature of assay [8]: E. coli acrAB mutant growth effects, primary screen, E. coli filamentation inducers, strain DRC39, OD650, 48 h (AID 1179).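 Note: screen aims at cell division blockers that make cells filament.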 The conditions noted are these: E. coli DRC39 delta-acrAB growth, higher = more signal, called active from +8 up or from −8 down.
Assay [9] in a line: RPMI8226 myeloma cell viability, profiling panel, resazurin fluorescence, basal, 24 h, PK04 Diversity Set (AID 1180).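 Note: RPMI8826 multiple myeloma cell line at 5000 cells per well; test concentration not given here.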 Particulars: higher = more signal.
The target of assay [10] is E3 ubiquitin-protein ligase XIAP (Homo sapiens) (UniProt P98170). Kind of assay: XIAP binders, primary screen, biophysical, small-molecule microarray, fluorescence 635 nm (AID 1181).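 Note: score merges 667 nm emission and signal to noise over triplicate slides.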 The conditions noted are these: small-molecule microarray binding, higher = more signal.
Sequence of E3 ubiquitin-protein ligase XIAP (Homo sapiens) (P98170 whole entry, looked up): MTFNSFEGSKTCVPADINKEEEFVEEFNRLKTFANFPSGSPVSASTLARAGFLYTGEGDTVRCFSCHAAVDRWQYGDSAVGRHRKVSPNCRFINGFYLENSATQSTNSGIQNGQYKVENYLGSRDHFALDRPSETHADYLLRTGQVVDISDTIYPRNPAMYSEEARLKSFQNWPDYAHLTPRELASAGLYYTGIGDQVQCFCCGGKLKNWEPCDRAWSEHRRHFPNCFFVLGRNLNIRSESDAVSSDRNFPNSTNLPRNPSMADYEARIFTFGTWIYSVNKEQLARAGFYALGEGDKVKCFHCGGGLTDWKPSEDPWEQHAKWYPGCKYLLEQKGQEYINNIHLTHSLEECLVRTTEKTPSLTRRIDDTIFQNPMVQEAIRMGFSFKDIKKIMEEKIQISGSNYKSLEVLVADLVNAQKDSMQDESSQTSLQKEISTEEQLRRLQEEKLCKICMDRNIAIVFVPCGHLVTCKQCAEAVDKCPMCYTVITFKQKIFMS

SMILES strings stand for the structures. Active and inactive are the calls of the source. Unless noted, the rule behind the calls is not given here.

`COC(=O)[C@@]1(Cc2ccc(OC)cc2)[C@H]2c3cc(C(=O)N4CCCC4)n(CCc4ccc(O)c(OC)c4)c3C[C@H]2CN1C(=O)c1ccccc1`: the z-score in [1] was -0.21; in assay [2], 0.768 (inactive); in [3], -0.427 (inactive); in assay [5], 0.467 (inactive); in [6] it was 0.279 (inactive); in [7], -0.744 (inactive). Besides, the z-score is -0.939 (inactive) in assay [8] and -0.125 in assay [9]. Further, the composite z-score in assay [4] was -0.474 (inactive); in assay [10] it was 0.659.

On to `COc1ccc(C#Cc2ccc3c(c2)[C@]2(C(=O)N3)[C@H](C(=O)O)[C@H]3C(=O)O[C@H](c4ccccc4)[C@H](c4ccccc4)N3[C@@H]2c2ccc(OCCO)cc2)cc1`, for which the z-score in assay [1] was -0.182; in assay [2], 0.773 (inactive); in [3] it was 0.586 (inactive); in [5] it was 3.6 (inactive); in assay [6] it was 2.51 (inactive); in [7], 0.851 (inactive). The z-score in assay [8] is 0.377 (inactive); in assay [9] it was 0.431. Further, the composite z-score in [4] was -15.6 (active); in [10] it was 0.0811.

Take `O=[N+]([O-])c1ccc(C[n+]2ccc(-c3ccc(CO)cc3)cc2)o1`: the z-score in [1] was -0.216; in assay [2], -5.16 (inactive); in [3] it was -0.979 (inactive); in assay [5] it was 0.503 (inactive); in [6], -0.0644 (inactive); in assay [7] it was -1.11 (inactive). In addition, the figures for the z-score in [8] and in assay [9] were -0.495 (inactive) and -0.904, respectively. Moreover, the composite z-score is -1.94 (inactive) in [4] and -0.0047 in assay [10].

With `COCCOC(=O)N1C(=O)[C@@]2(c3cc(C#CCNC(N)=O)ccc31)[C@H](C(=O)N1CCCCCCC1)[C@H]1C(=O)O[C@H](c3ccccc3)[C@H](c3ccccc3)N1[C@@H]2c1ccc(OCCO)cc1`, the z-score is -0.178 in assay [1]; 0.971 (inactive) in assay [2]; -0.237 (inactive) in [3]; 2.73 (inactive) in assay [5]; 1.59 (inactive) in assay [6]; -0.0272 (inactive) in assay [7]. Besides, the values for the z-score in assay [8] and in [9] were 0.531 (inactive) and 0.176, respectively. Besides, the composite z-score is -0.0134 (inactive) in assay [4] and 0.0471 in assay [10].

As for `COc1cccc(C[C@H]2C[C@@H](CO[Si](C(C)C)(C(C)C)C(C)C)N3C(=O)[C@]4(C(C)=O)O[C@]23[C@H]2C(=O)N(C)C(=O)[C@H]24)c1`, the z-score is -1.03 in assay [1]; 2.01 (inactive) in [2]; -0.713 (inactive) in assay [3]; 1.32 (inactive) in assay [5]; 0.979 (inactive) in assay [6]; -0.356 (inactive) in assay [7]. In addition, the results for the z-score in [8] and in assay [9] were -0.152 (inactive) and -2.81, respectively. For the same compound, the composite z-score in assay [4] was 0.564 (inactive); in assay [10], 0.0264.

Turning to `[N-]=[N+]=NCc1ccccc1[C@H]1OC(c2ccc(OCCCO)cc2)=N[C@@]1(Cc1ccccc1)C(N)=O`, the z-score in assay [1] is 1.16; in [2], -3.32 (inactive); in assay [3] it was -0.0284 (inactive); in assay [5], -0.195 (inactive); in [6], 1.01 (inactive); in assay [7] it was 0.961 (inactive). The values for the z-score in [8] and in assay [9] were 0.195 (inactive) and -0.373, respectively. Also, the composite z-score is -0.174 (inactive) in assay [4] and -0.124 in [10].

For the compound `Cc1ccc(S[C@]2(C(=O)O)CC(=O)N(C3CCCCC3)[C@@H]2c2ccc(CO)cc2)cc1`, the z-score is -0.628 in assay [1]; -1.74 (inactive) in assay [2]; 0.0977 (inactive) in assay [3]; 0.512 (inactive) in assay [5]; -0.332 (inactive) in assay [6]; 0.643 (inactive) in [7]. Also, the z-score in assay [8] was 1.48 (inactive); in assay [9] it was 0.273. Moreover, the composite z-score in assay [4] was 0.234 (inactive); in assay [10], -0.0031.

Consider `N#Cc1ccc(NN2C(C(O)c3ccco3)C=CC3C(=O)N(c4ccccc4)C(=O)C32)cc1` (stereo not given), for which the z-score in assay [1] was -0.674; in [2], -0.36 (inactive); in assay [3], -0.512 (inactive); in assay [5], 1.07 (inactive); in assay [6], 0.293 (inactive); in assay [7], -2.14 (inactive). Further, the z-score in [8] is -2.13 (inactive); in assay [9], -0.607. Besides, the figures for the composite z-score in assay [4] and in [10] were 0.0512 (inactive) and 0.0794, respectively.

In the case of `CCOc1cc(C(O)C2C=CC3C(=O)NC(=O)C3N2Nc2ccccn2)ccc1O` (stereo not given), the z-score is -1.35 in assay [1]; 1.67 (inactive) in [2]; -1.33 (inactive) in assay [3]; 0.599 (inactive) in assay [5]; 0.24 (inactive) in [6]; -1.17 (inactive) in assay [7]. The z-score in assay [8] was -0.0662 (inactive); in assay [9], -0.672. In addition, the composite z-score was 0.21 (inactive) in [4] and 0.0652 in [10].

As to `COc1cc(NN2C(C(O)c3ccc(I)cc3)C=CC3C(=O)N(C)C(=O)C32)cc(OC)c1OC` (stereo not given), the z-score in assay [1] was -1.7; in assay [2], 0.643 (inactive); in assay [3] it was -0.297 (inactive); in [5], 1.08 (inactive); in [6], -0.377 (inactive); in assay [7], 0.168 (inactive). The z-score in [8] was -0.413 (inactive); in assay [9], -0.786. In addition, the composite z-score in assay [4] is -0.698 (inactive); in [10], 0.346.

As for `O=C(CS)NCCCCCNC(=O)[C@@H]1C[C@@H]2C(=O)N3CCC[C@H]3C(=O)N2[C@@H]1c1ccc(O)cc1`, the z-score in [1] is -0.196; in assay [2] it was -0.419 (inactive); in assay [3], -0.0752 (inactive); in assay [5], -0.102 (inactive); in assay [6], 0.132 (inactive); in assay [7], -0.651 (inactive). For the same compound, the z-score in [8] was -0.265 (inactive); in [9], -0.0255. Moreover, the figures for the composite z-score in assay [4] and in [10] were 0.252 (inactive) and -0.127, respectively.

Regarding `C=C(C)[C@@H]1CC=C(C(O)C2C=CC3C(=O)N(C4CCCCC4)C(=O)C3N2Nc2ccc(OC)cc2)CC1` (stereo not given in full), the z-score in [1] is 0.14; in [2], 0.702 (inactive); in [3], -0.0469 (inactive); in [5], 0.987 (inactive); in assay [6], 0.0587 (inactive); in [7] it was -0.703 (inactive). In addition, the values for the z-score in assay [8] and in assay [9] were -0.0015 (inactive) and 0.199, respectively. The results for the composite z-score in assay [4] and in [10] were -0.157 (inactive) and 0.356, respectively.
